PREPL inhibitor: inhibitors of human prolyl oligopeptidase-like enzyme PREPL; hit rate 0.68% among 320,000; inhibition, % at 5.96 µM; AID 2751; recombinant PREPL, fluorescence polarization activity-based probe; Q4J6C6; in the data active = inhibition above about 43%;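 note: 0% = enzyme with DMSO and 100% = wells lacking enzyme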
GRK2 inh: blocks RNA aptamer binding to human GRK2; P25098; bead flow cytometry, FAM-aptamer displacement from GRK2; inhibition of aptamer binding, % at 10 µM; hit rate 0.59% among 330,000;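 active = inhibition of aptamer binding above 40%, roughly 3 SD of noise, on plates passing a quality check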;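 note: median bead fluorescence of bound FAM aptamer so fluorescent compounds give negative values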
GASC-1 inh: human JMJD2C demethylase inhibition; AID 2099; GST-JMJD2C(1-420) H3K9me3 demethylation, DELFIA europium; hit rate 0.069% among 330,000; inhibition, % at 2.35 µM;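 active = more than half of a compound's replicate wells show inhibition beyond 50%, single wells judged on their own value; inconclusive = some, but no more than half, of replicates pass 50% inhibition; inactive = no replicate passes 50% inhibition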;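 note: signal counts dimethyl H3K9 product captured on neutravidin plate; 0% = median of DMSO wells and 100% = 0.3 times that DMSO median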
Pemphigus Ab inh: inhibitors of pemphigus antibody binding to human desmoglein-3. P32926. DSG3-coupled beads, scFv-anti-DSG3-GFP binding, flow cytometry; stronger effect = lower value. binding (percent of control), % at 10 µM. hit rate 0.48% among 310,000. AID 588358;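 active = binding more than 3 SD below its plate's average and above zero; inconclusive = below that plate limit but binding exactly zero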
VLA-4 inh: inhibition in a human VLA-4 binding assay | P13612 | VLA-4 expressing cells, ligand binding flow cytometry | inhibition, % (about 7 µM as worked out from the volumes in the protocol) | hit rate 0.2% among 330,000 | AID 2557; in the data active = inhibition above about 50%
GRK2 inh confirm: human GRK2 inhibition confirmation, cherry pick 1 | shares compounds with GRK2 inh | bead-bound GRK2, FAM-aptamer displacement, flow cytometry | aptamer displacement, % at 10 µM | hit rate 4% among 2,000;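 active = aptamer displacement above 40%, near three times the noise of non-fluorescent compounds, on plates passing quality checks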;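 note: negative values mostly reflect intrinsic compound fluorescence rather than true enhancement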
Aptamer quench SP: quenches fluorescent RNA aptamer, GRK2 hit artifact; shares compounds with GRK2 inh; Carboxyfluorescein RNA aptamer on beads, flow cytometry quenching; stronger effect = lower value; fluorescence response (% of DMSO), % at 10 µM; 2,000 tested, under 10 active; AID 504580;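 active = compounds that quench the bead-bound fluorescent RNA probe, cutting fluorescence to under half of the solvent control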;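 note: counterscreen run without GRK2 so only probe quenching by compound is measured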
GRK2 CP2: confirmation of human GRK2 inhibitors binding RNA aptamer site | inhibition of aptamer binding, % at 10 µM | shares compounds with GRK2 inh | bead-bound GRK2, FAM-aptamer displacement, flow cytometry | 360 tested, under 10 active;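 active = inhibition of aptamer binding above 40%, about triple the noise seen with nonglowing compounds, on plates passing quality control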;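 note: negative values mostly come from compounds that fluoresce themselves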
FAM quench CP2: counter-screen for GRK2 binding hits: quenchers of fluorescent RNA aptamer | fluorescence response vs DMSO, % at 10 µM | carboxyfluorescein RNA aptamer beads, flow cytometry quenching; stronger effect = lower value | shares compounds with GRK2 inh | AID 588494 | 360 tested, under 10 active;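 active = response vs DMSO under 50%, meaning signal dropped by over half, treated as fluorescence quencher; inconclusive = no clear call, values can overlap the other calls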;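 note: labelled aptamer on streptavidin beads without GRK2 as a quench counter-screen; 100% = bead fluorescence of DMSO wells and lower means quenching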
* marks the source's active call; other numbers are inactive results; ? = inconclusive; nt = no result given. The list is not random: actives were taken first. Their share in the collection is about 1.6%.

SMILES	PREPL inhibitor	GRK2 inh	GASC-1 inh	Pemphigus Ab inh	VLA-4 inh	GRK2 inh confirm	Aptamer quench SP	others
CN(CC(=O)Nc1ccccc1Cl)C(=O)Cn1cc(C(F)(F)F)ccc1=O	11	65*	5	108	2	0	96
Cc1noc(C)c1COc1ccc(C(=O)NNC(=O)c2ccccc2)cc1	6	100*	6	100	5	1	107
O=C(C1CCN(c2ccc(N3CCOCC3)nn2)CC1)N1CCc2ccccc2C1	29	0	4	106	-1	3	97
CC(C)[C@H](NC(=O)c1ccccc1F)C(=O)NCc1ccc(S(N)(=O)=O)cc1	-2	1	2	124	13	nt	nt
Cc1ccc(C(=O)N(C)c2ccc(OCC(=O)N3c4ccc(C)cc4C4CN(C)CCC43)cc2)cc1 (stereo not drawn)	17	0	12	108	11	nt	nt
CCOC(=O)/C=C/C(=O)OCC(=O)NCc1ccccc1	17	3	1	103	4	nt	nt
Cc1ccccc1Cn1nc(C)c(NC(=O)c2cc3n(n2)C(C(F)F)CC(C(F)F)N3)c1C (stereo not drawn)	4	98*	nt	93	13	0	100
COc1ccccc1CNC(=O)CCS(=O)(=O)c1ccc(Cl)cc1	0	2	-5	101	0	nt	nt
COc1cccc(/C=N/NC(=O)CC2C(=O)NN=C2C)c1O (stereo not drawn)	3	66*	-1	94	2	2	97
CC(=O)N/N=C(\C)c1ccc2c(c1)OCCO2	-9	72*	-4	106	-1	-4	96
CCN(c1ccccc1)S(=O)(=O)c1ccc(Cl)c(NC(=O)CSc2ncn[nH]2)c1	-20	3	11	nt	-18	nt	nt
O=C(Cn1nnc(-c2ccccc2)n1)NCC(=O)Nc1ccc(F)c(F)c1F	13	0	0	101	-21	0	97
CC1(C)CC(=O)C2=C(C1)c1c(ccc3ccccc13)NC2c1ccc(OCC(=O)O)cc1 (stereo not drawn)	-4	78*	14	117	15	0	94
CCNC(=S)N1CCN(S(=O)(=O)/C=C/c2ccccc2)CC1	1	0	0	109	0	nt	nt
COc1ccc2c(c1)CCc1c(C(=O)NCCCn3ccnc3)noc1-2	0	51*	1	103	19	-6	98
COc1ccccc1/C=C/C(=O)OCC(=O)N1CCc2ccccc21	-2	95*	-5	102	46	-4	102
Nc1ccn(CC(=O)NCc2ccccn2)c(=O)n1	6	77*	2	102	21	-1	95
CCOC(=O)c1ccc(N2C(=O)C3CCCN3C2=S)cc1 (stereo not drawn)	10	42*	4	100	37	nt	nt	GRK2 CP2=-2;FAM quench CP2=103
Cc1ccn2c(CNCC3OCCc4ccccc43)c(C(=O)N3CCCCCC3)nc2c1 (stereo not drawn)	3	0	-14	95	-3	5	103
CC(=O)Nc1ccccc1C(=O)C(=O)Nc1cccc(C(=O)NCc2ccccc2)c1	8	0	2	98	15	nt	nt
CCC(=O)Nc1sc2c(c1C#N)CCC2	-3	2	-7	nt	-7	nt	nt
COCCSc1nnc(NC(=O)CCS(=O)(=O)c2ccccc2)s1	-2	0	5	98	-8	0	100
CC1CCN(c2nc(CN3CCCCC3)nc3scc(-c4ccccc4)c23)CC1	14	0	-3	129	25	-3	94
CN(C(=O)CCN1C(=O)/C(=C/c2ccccc2)SC1=S)C1CCS(=O)(=O)C1 (stereo not drawn)	25	72*	2	101	15	0	99
CC(C)OCCCNC(=O)CN1C(=O)c2cccc3cccc1c23	6	2	-3	112	0	nt	nt
COc1ccc(Br)c(C(=O)NCC2CCCCC2)c1	3	2	-11	120	7	nt	nt
